PLK1 PBD inh – inhibitors of human PLK1 polo-box domain binding | Plk1 PBD binding of FITC phosphopeptide, fluorescence polarization | Potency, µM, for inactives: max response, negative = inhibition, usual class: inhibitors | hit rate 2.8% among 360,000; also: series mostly up to about 57 µM; nearly all actives have a fitted effect of over 65% in size
Tau fibril ThT – inhibitors of human tau fibril formation, thioflavin T binding. recombinant tau K18 P301L, heparin-induced fibrillization, ThT fluorescence. Potency, µM (titrated, usually from 57.4 µM), for the others: top-dose activity, negative = inhibition, most hits filed as inhibitors. P10636. hit rate 2.1% among 270,000; also: nearly all actives have a fitted effect of over 55% in size
Target sequence (P10636 561-689 P618L limits assumed): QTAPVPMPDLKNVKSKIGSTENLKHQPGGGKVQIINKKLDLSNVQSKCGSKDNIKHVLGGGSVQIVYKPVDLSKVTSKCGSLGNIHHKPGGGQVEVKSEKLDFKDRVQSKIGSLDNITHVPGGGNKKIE
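Heparin-induced (20 uM) aggregation of recombinant human K18 P301L tau, 15 uM unlabeled with 0.24 uM labeled, pH 7 acetate buffer, 6 hr at 37 C with compound. Fibrils quantified by 30 uM ThT fluorescence after 1 hr ambient incubation.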
VDR inh – inhibitors of human vitamin D receptor; Potency, µM, inactives show max response, negative = inhibition, hits mostly inhibitors; P11473; hit rate 0.93% among 400,000; AID 504847; VDR-SRC2-3 peptide fluorescence polarization, 2 h
Target sequence (P11473 whole entry, looked up): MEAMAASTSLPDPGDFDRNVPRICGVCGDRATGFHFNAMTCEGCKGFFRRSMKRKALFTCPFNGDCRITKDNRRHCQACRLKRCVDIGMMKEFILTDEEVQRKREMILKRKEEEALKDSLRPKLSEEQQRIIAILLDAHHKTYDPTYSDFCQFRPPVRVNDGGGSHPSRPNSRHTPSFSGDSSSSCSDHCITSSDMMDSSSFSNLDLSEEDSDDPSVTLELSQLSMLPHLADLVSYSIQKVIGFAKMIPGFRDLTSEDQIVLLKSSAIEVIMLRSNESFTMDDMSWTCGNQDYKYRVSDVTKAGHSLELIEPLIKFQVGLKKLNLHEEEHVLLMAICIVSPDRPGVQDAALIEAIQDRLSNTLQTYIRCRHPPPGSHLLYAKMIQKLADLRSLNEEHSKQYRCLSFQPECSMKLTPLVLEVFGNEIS
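VDR–SRC2-3 interaction, FP format. Cmpds 23 nl via pintool, brief spin, 2 h ambient incubation.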
Sfp PPTase inh – Sfp phosphopantetheinyl transferase inhibition. Q9F4F7. Biochemical Sfp PPTase activity, qHTS. Potency, µM, inactives show largest response in the series, negative = inhibition, usual class: inhibitors. hit rate 3.5% among 310,000;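 also: the enzyme is Sfp with the accession as filed and its product quenches rhodamine fluorescence; 0% = enzyme reaction without inhibitor and -100% = no enzyme wells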
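Fluorescence-quenching assay with 15 nM Sfp, 5 uM rhodamine-CoA and 12.5 uM BHQ-2-labelled ybbR peptide in pH 7.6 Hepes/MgCl2 buffer. Enzyme was pre-incubated with compound for 15 min at room temperature. Rate was taken from the 30-min fluorescence change (525/598 nm).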
Tau FP inhib – inhibitors of human tau fibril formation. P10636. K18 P301L tau heparin fibrillization, Alexa594 FP, 6 h. Potency, µM (top dose mostly 57.7 µM), for inactives: at the highest dose activity, negative = inhibition, most hits filed as inhibitors. hit rate 0.39% among 280,000. AID 1468; also: nearly all actives have a fitted effect of over 55% in size
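Steps: dispense K18 P301L tau (15 uM plus 0.24 uM Alexa 594 tracer, final) in pH 7 sodium acetate; add compound; add heparin (20 uM final); incubate 6 hr, 37 C; add ThT (30 uM final); after 1 hr ambient, read FP.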
Tau fluor cs – counter-screen for tau fibril formation inhibitors. tau K18 P301L (four-repeat tau fragment) Alexa594 fluorescence, heparin fibrillization. Potency, µM (top dose mostly 57.7 µM), without a hit: top-dose activity change, negative = decrease. hit rate 0.93% among 280,000; also: nearly all actives have a fitted effect of over 55% in size
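Human K18 P301L tau (15 uM unlabeled plus 0.24 uM Alexa 594-labeled, final) in 100 mM sodium acetate pH 7 was mixed with compound and 20 uM heparin and incubated 6 hr at 37 C.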
Active calls of the source: *; u = inconclusive; x = not tested or not shown; ! = not active in a repeat; [ ] = remark or other dose. In the library only some 6% were active in any assay of this set; here they are far more common. Calls follow the shape of the dose curve; as a rule, active = well fitted curve in the direction sought with a large enough effect; inconclusive = small, poorly fitted or top-dose-only effect, or another doubt; inactive = no such curve, though single readings can be large; an effect the other way counts as inactive or inconclusive. Unless noted, % is scaled to controls: 0 for no effect and ±100 for the full control effect; potency is read from the fitted curve at half-maximal effect.

SMILES	PLK1 PBD inh	Tau fibril ThT	VDR inh	Sfp PPTase inh	Tau FP inhib	Tau fluor cs
CCOc1cc(/C=N/NC(=O)Cn2nc([N+](=O)[O-])cc2C)ccc1OCc1ccc(F)cc1	-21%	-4%	16%	45µM*	u	u
COCCCNCCOc1ccccc1-c1ccccc1	-1%	1%	14%	-11%	2%	9%
CCC(=O)NC[C@H](Cc1ccc(OCCc2nc(-c3ccccc3)oc2C)cc1)N/C(C)=C\C(=O)c1ccc(C(F)(F)F)cc1	x	x	0%	9%	x	x
S=c1ncc2[nH]c(=S)[nH]c2[nH]1	1.7µM*	x	32µM*	x	x	x
Cc1ccc(-n2nc3c(=O)n(C(C)C(=O)NCCC4=CCCCC4)nc(C)c3c2C)cc1 (stereo not drawn)	-1%	x	-1%	10%	x	x
O=C(O)Cn1cccc1C(=O)c1ccccc1	-10%	8.9µM*	-15%	21%	4%	u
CCc1cc(-c2n[nH]c(=S)n2N)n(C)n1	-5%	3%	-18%	40µM*	-1%	0%
CCOC(=O)[C@@H](N)CS	x	x	40µM*	28µM*	x	x
CN(C)S(=O)(=O)c1cccc(NC(=S)NC(=O)c2ccco2)c1	-3%	x	-8%	x	x	x
CCc1c2c(nc3c(C(C)C)cccc13)-c1cccc(=O)n1C2	x	u	x	50µM*	-6%	-15%
COc1cc(CNc2nnnn2C)cc(OC)c1OC	-7%	x	-5%	5%	x	x
COc1ccc(-c2cnc3c(NC=O)cc(-c4cccc(NS(C)(=O)=O)c4)cn23)cc1OC	-7%	x	x	x	x	x
CC(=O)Oc1ccc(N2C(=O)C3C(C2=O)C(C(=O)c2ccc(Cl)cc2)N2CCCC32)cc1 (stereo not drawn)	24µM*	35µM*	-5%	-1%	u	-16%
CC(C)NC(=O)C1(C)CCCCN1Cc1ccc(OCc2ccccc2)cc1 (stereo not drawn)	-2%	x	x	x	x	x
CCN(CC)CCNC(=O)c1c(C)oc2ncnc(N3CCOCC3)c12	x	-4%	15%	x	-5%	-6%
CC(=O)N1CCN=C1SCc1cccc(F)c1	-9%	x	8%	10%	x	x
Cc1ccc(NC(=O)c2sc3nc(-c4ccncc4)ccc3c2N)cc1	x	u	-2%	x	-18%	-20%
Cc1ccc(NC(=O)Cn2c(=O)n(Cc3nc(-c4ccccc4)no3)c(=O)c3cc4c(cc32)OCO4)cc1F	x	19%	-5%	x	u	-17%
CC1(C)CC(=O)C2=C(C1)OC(N)=C(C#N)C2C#Cc1ccccc1 (stereo not drawn)	11µM*	u	45µM*	u	-8%	-23%
COC(=O)c1ccc(OCCCCN2CC(C)OC(C)C2)cc1 (stereo not drawn)	-17%	-12%	6%	56µM*	-12%	7%
Cc1nc(N=Nc2cc([N+](=O)[O-])ccc2Cl)c(COP(=O)(O)O)c(C=O)c1O	x	x	45µM*	-21%	x	x
COc1ccc(C[C@H]2CN3C(=NC[C@@H]3Cc3ccccc3)N2C[C@H](C)NC(=O)CCC2CCCCC2)cc1	x	-15%	x	-18%	2%	-2%
c1ccc(N/N=C(\Cc2nc3ccccc3[nH]2)c2ccccc2)cc1	-10%	u	u	9%	1%	16µM*[quencher]
c1ccc(CCc2nn3c(C4COc5ccccc5O4)nnc3s2)cc1 (stereo not drawn)	24µM*	-9%	-77%	-72%	-2%	1%
CCOC(=O)N1CCN(C(=O)/C=C/c2ccc([N+](=O)[O-])cc2)CC1	-14%	-10%	-15%	5%	-5%	3%
SMILES	PLK1 PBD inh	Tau fibril ThT	VDR inh	Sfp PPTase inh	Tau FP inhib	Tau fluor cs
CCc1ccc(NC(=O)Cn2c(=O)n(Cc3nc(C)no3)c(=O)c3cc4c(cc32)OCO4)cc1	x	0%	12%	x	u	u
CCOC(=O)c1ccc(NC(=O)CC2Nc3ccccc3NC2=O)cc1 (stereo not drawn)	x	-16%	-25%	x	-14%	u
O=C(NCCCN1CCN(c2ccc(F)cc2)CC1)c1cnn(-c2ccc(F)cc2)c1-n1cccc1	x	-11%	9%	x	u	-12%
O=C(CSc1nc2ccccc2s1)NNC(=O)Nc1ccc(Cl)c(Cl)c1	-3%	-17%	-2%	6%	20µM*	u
Cc1cc(SC#N)cc(C)c1NC(=O)CCl	u	-7%	u	-28%	-2%	-5%
Nc1nc(SCC(=O)Nc2cccnc2Cl)n[nH]1	12µM*	6%	-19%	20%	7%	8%
COc1ccc(/C=N/NC(=S)Nc2ccccc2[N+](=O)[O-])cc1O	-9%	4.5µM*	1%	-6%	-5%	16µM*[quencher]
O=C(c1ccco1)N1CCN(c2nc(C3CC3)nc3sc4c(c23)CCCC4)CC1	-24%	u	u	79µM*	5%	-8%
Cc1ccc(/C=C/C(=O)NCc2ccco2)o1	x	u	x	32µM*	u	-6%
CN(CC(=O)Nc1ccc(F)cc1F)S(=O)(=O)c1ccc(C(=O)N2CCOCC2)s1	x	-6%	5%	x	-2%	-8%
Cc1ccc(Nc2n[nH]c(=S)s2)cc1	24µM*	x	x	x	x	x
CCc1ccccc1NC(=O)/C(=C/c1ccco1)c1ccccc1	-9%	u	-1%	45µM*	-6%	-19%
CCOC(=O)C(=O)NCc1ccc(/C=C2/N=C(C)C(C(=O)OCC)=C2O)o1	-18%	u	-24%	22µM*	-8%	-19%
CCCCC[C@@H]1[C@H]2[C@H]3C(=O)N(c4ccccc4)C(=O)[C@H]3CC(=O)[C@H]2[C@H](c2ccccc2)N1S(=O)(=O)c1ccc(C)cc1	3%	x	x	x	x	x
Cc1cccc(CSc2nnc(-c3ccco3)o2)c1	3%	-10%	-9%	28µM*	-10%	-19%
COc1ccccc1N(CC(=O)NCCSc1ccccc1)S(=O)(=O)c1ccc(C)cc1	x	-18%	-3%	x	-3%	u
CCC(=O)Nc1ccc(SC#N)cc1C	13µM*	8.9µM*	-35%	-5%	u	-22%
CC(=O)OCC1OC(n2ccc3ccccc32)C(OC(C)=O)C(OC(C)=O)C1OC(C)=O (stereo not drawn)	27µM*	2%	-3%	14%	3%	-4%
Cc1ccc(N(CC(=O)N/N=C/c2ccco2)S(=O)(=O)c2ccccc2)cc1	-12%	-6%	11%	32µM*	-2%	-12%
C#CCCCO/N=C1/C[C@@H](O)[C@@H](O)[C@@H]2[C@@H]3C(=O)N(CCC(=O)OCC)C(=O)[C@H]3CC[C@H]12	x	-3%[11.5 µM]	x	0%	u	-9%[11.6 µM]
CCc1nc(SCC(=O)N2CCc3ccccc32)c2oc3ccccc3c2n1	9%	x	3%	x	x	x

Screening data deposited in PubChem by National Center for Advancing Translational Sciences (NCATS).
